AmpC inh no detg = qHTS Inhibitors of AmpC Beta-Lactamase (assay without detergent); actives 0.52% (n = 330,000); AmpC nitrocefin hydrolysis, absorbance 480 nm, 0.0001% Triton; Potency, µM (highest dose often 57.1 µM), inactives show top-dose activity change, negative = inhibition, actives largely listed as inhibitors; AID 485341, 2010;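 also: plate controls were no compound for no effect and no enzyme for full effect; nearly all actives have a fitted effect of over 20% in size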
Target sequence (P00811 whole entry, looked up): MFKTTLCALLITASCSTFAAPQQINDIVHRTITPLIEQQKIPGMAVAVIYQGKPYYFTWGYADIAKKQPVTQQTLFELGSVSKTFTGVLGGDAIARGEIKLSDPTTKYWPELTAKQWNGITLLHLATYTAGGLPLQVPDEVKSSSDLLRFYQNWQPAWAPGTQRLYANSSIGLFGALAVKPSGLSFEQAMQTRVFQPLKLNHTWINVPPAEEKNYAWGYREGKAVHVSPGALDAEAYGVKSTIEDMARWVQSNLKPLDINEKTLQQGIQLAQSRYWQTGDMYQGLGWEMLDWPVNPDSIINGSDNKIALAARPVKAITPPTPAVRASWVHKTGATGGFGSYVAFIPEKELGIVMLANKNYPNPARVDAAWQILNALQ
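20 mM phosphate pH 7.0 + 0.01% (detergent screen) or 0.0001% Triton X-100; 5.3 nM AmpC reagent; cpd preinc 15 min RT; nitrocefin (800 uM stock) to start; A480 q20 s × 4 min; Activity was normalised to no-enzyme and no-compound control wells.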
AmpC inh detg = qHTS Inhibitors of AmpC Beta-Lactamase (assay with detergent) | actives 0.041% (n = 370,000) | Potency, µM (titrated, usually from 114 µM), for inactives: at the highest dose activity change, negative = inhibition, most hits filed as inhibitors | AmpC hydrolysis of nitrocefin, absorbance 480 nm, 0.01% Triton | P00811;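 also: 0% = no-compound wells and -100% = no-enzyme wells; nearly all actives have a fitted effect of over 25% in size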
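AmpC (5.3 nM in the dispensed reagent) in 20 mM phosphate pH 7.0 with 0.01% (detergent screen) or 0.0001% Triton X-100 was preincubated with compounds for 15 min at room temperature. Nitrocefin was then added from an 800 uM solution, and hydrolysis was followed at 480 nm.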
SARS PLpro yeast = qHTS of Yeast-based Assay for SARS-CoV PLP; S. cerevisiae expressing SARS-CoV PLpro, growth rescue; Potency, µM (top dose mostly 32.9 µM), for the others: at the highest dose activity, positive = growth rescue, usual class: activators; actives 0.19% (n = 330,000); calls by dose curve; also: 0% is about no effect; nearly all actives have a fitted effect of over 55% in size
Sm TGR inh = qHTS Assay for the Inhibitors of Schistosoma Mansoni Peroxiredoxins; purified TGR, DTNB reduction, TNB absorbance 405 nm; Potency, µM (doses to about 114 µM), for the others: top-dose activity change, negative = inhibition, actives largely listed as inhibitors; actives 3% (n = 360,000); also: % is scaled to controls: 0 for no effect and ±100 for the full control effect; nearly all actives have a fitted effect of over 60% in size
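Kinetic colorimetric format: TGR-catalysed, NADPH-driven DTNB reduction monitored via TNB absorbance. Enzyme dispensed at 20 nM; compound exposure 15 min at room temperature before reaction start.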
Pf growth 48h = Primary qHTS for delayed death inhibitors of the malarial parasite plastid, 48 hour incubation. P. falciparum luciferase growth in erythrocytes, 48 h. Potency, µM (series often up to 28.7 µM), without a hit: at the highest dose activity change, negative = inhibition, actives largely listed as inhibitors. actives 5.9% (n = 310,000); also: % is scaled to controls: 0 for no effect and ±100 for the full control effect
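Luminescence readout; reporter = integrated firefly luciferase in P. falciparum. RBC culture at 2% hematocrit, 0.1% parasitemia final, 37 C/5% CO2; decreased signal taken as growth inhibition.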
Pf growth 96h = Primary qHTS for delayed death inhibitors of the malarial parasite plastid, 96 hour incubation; actives 6.9% (n = 320,000); Potency, µM (top dose mostly 28.7 µM), for the others: top-dose activity change, negative = inhibition, usual class: inhibitors; P. falciparum luciferase reporter growth, 96 h; AID 504834, 2011; also: % is scaled to controls: 0 for no effect and ±100 for the full control effect
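Parasite growth measured via integrated firefly luciferase reporter in P. falciparum. Infected erythrocytes at 2% hematocrit, 0.05% parasitemia final were treated 96 hours at 37 C under 5% CO2, and luminescence was read.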
The depositor's hits bear a star; ? = inconclusive; / = no result shown; [ ] = remark or other dose. Shown are actives, neighbours in structure and some others; about 12% of the full set was active somewhere. Unless noted, calls follow the shape of the dose curve; as a rule, active = well fitted curve in the direction sought with a large enough effect; inconclusive = small, poorly fitted or top-dose-only effect, or another doubt; inactive = no such curve, though single readings can be large; an effect the other way counts as inactive or inconclusive. Potency is read from the fitted curve at half-maximal effect.

SMILES	AmpC inh no detg	AmpC inh detg	SARS PLpro yeast	Sm TGR inh	Pf growth 48h	Pf growth 96h
COc1ccccc1C(=O)C1CCCN(C(=O)CSc2ccccn2)C1 (stereo not drawn)	-1.8%	-4.5%	1.1%	13.3%	6.1%	10.4µM*
CCOc1ccc(NC(=O)CC2C(=O)N(c3ccc(OC)cc3)C(=O)N2CCC2=CCCCC2)cc1 (stereo not drawn)	/	6.3%	/	?	/	/
COC(=O)C1CCN(c2nc3ccccc3nc2C(C#N)C(=O)OCC(C)C)CC1 (stereo not drawn)	-4.6%	-14.3%	-1.9%	0.0%	?	?
Oc1cccc(Nc2ccccc2)c1	-32.0%	2.6%	0.5%	0.0%	38.8%	-7.1%
COc1ccc(CCC(=O)NNC(=O)c2cccs2)cc1	-18.3%	-9.2%	-5.1%	0.1%	-10.6%	-2.4%
Cc1noc(C)c1S(=O)(=O)NCCCN1CCN(Cc2ccccc2)CC1	-1.0%	-1.1%	3.9%	-15.7%	9.6%	4.65µM*
COc1ccc2c(C)nc(Nc3nc(C)c(C)c(=O)[nH]3)nc2c1	-14.1%	-12.0%	0.8%	11.6%	89.1%	?
Cn1c(=O)n(C/C=C/c2ccccc2)c(=O)c2c1nc1n2CCCN1c1ccc(F)cc1	19.3%	-6.3%	0.1%	0.0%	11.7µM*	?
Cc1cccc(N2CCN(C(=O)c3c4c(nc5ccccc35)C(=O)N(C3CCCCC3)C4)CC2)c1C	/	22.2%	/	3.0%	/	/
CCOC(=O)c1c(NC(=O)COc2ccccc2C#N)sc2c1CC(C)(C)NC2(C)C	97.3%	-7.5%	?	-4.7%	11.7µM*	5.22µM*
C/C(=N\NC(=S)NCc1ccccc1)c1ccc2ccccc2c1	25.1µM*	-1.4%	25.1%	-3.1%	-12.4%	-39.2%
O=C(Nc1ccc2nc(-c3cccnc3)[nH]c2c1)C12CC3CC(CC(C3)C1)C2	32.9%	?	1.6%	-12.0%	11.7µM*	-26.1%
N/C(Cc1ccc(Cl)cc1)=N\OC(=O)C1CCCCC1	-10.0%	?	-95.4%	-15.1%	5.86µM*	42.8%
CCOc1ccc(NC(=O)CN(C)C(=O)CCCc2c[nH]c3ccccc23)cc1OCC	47.7%	?	1.2%	-1.2%	10.4µM*	?
CC(=O)NCCC(=O)N(Cc1ccccc1)c1nc2c(C)cccc2s1	270.3%	0.7%	-3.2%	2.6%	7.38µM*	?
COCCNC(=O)CCC1CCN(Cc2ccc(-c3ccccc3)cc2)CC1	22.0%	-16.3%	2.6%	0.5%	0.6%	0.4%
CN(Cc1ccc(Cl)cc1)C(=O)COC(=O)c1ccc(-c2ccc(O)cc2)cc1	-29.1%	-0.1%	-9.2%	-2.8%	-9.7%	23.2%
CCCCc1c(C)c(C#N)c2nc3ccccc3n2c1Nc1c(C)n(C)n(-c2ccccc2)c1=O	-12.6%	1.0%	5.4%	3.6%	1.85µM*	2.08µM*
CCn1nc(C)cc1C(=O)NC1CCCc2c1cnn2-c1ccc(C)c(C)c1 (stereo not drawn)	218.4%	6.7%	-8.8%	3.2%	?	14.7µM*
CCCSc1ncc(Cl)c(C(=O)Nc2sc3c(c2C(=O)OC)CCCC3)n1	/	12.9%	/	3.6%	/	/
CCn1nnc2cc(C(=O)Nc3cccc(C)c3C)ccc21	/	4.1%	/	-2.7%	/	/
COC(=O)CCN(c1ccccc1)S(=O)(=O)c1cc(-c2cc(C)no2)ccc1OC	97.8%	1.2%	2.3%	1.8%	?	10.4µM*
COc1ccccc1NC(=O)C1CCC(CNc2c(N3CCCCC3)c(=O)c2=O)CC1 (stereo not drawn)	17.6%	12.6%	-0.9%	7.9%	33.9%	0.1%
CCOc1ccc(OCC)c(NS(=O)(=O)c2ccc3c(c2)CCCN3C(C)=O)c1	/	1.4%	/	1.2%	/	/
CCc1c(C)sc2c1CCN(Cc1ccc(F)cc1)C2c1ccccc1 (stereo not drawn)	/	-0.8%	/	-5.4%	/	/
SMILES	AmpC inh no detg	AmpC inh detg	SARS PLpro yeast	Sm TGR inh	Pf growth 48h	Pf growth 96h
CCc1ccccc1NC(=O)c1cc(S(=O)(=O)N(C)C)ccc1N1CCCC1	-7.7%	0.9%	2.6%	-20.0%	?	?
Cc1nn2c(C)c(C(=O)NC(C)c3ccccc3)cnc2c1-c1ccc(F)cc1 (stereo not drawn)	/	8.7%	/	5.9%	/	/
Cc1ccc(C)c(S(=O)(=O)Nc2ccc(C(=O)N3CCC3)cc2)c1	-12.7%	-10.0%	-1.3%	3.0%	9.2%	27.5%
Clc1ccccc1CSc1ncn(-c2ccccc2)n1	-30.2%	?	-22.8%	6.1%	312.8%	360.4%
Cc1cnc(C(=O)OCc2cc(=O)n3c(C)cccc3n2)cn1	-10.0%	/	-4.6%	/	/	/
COc1cccc(NC(=O)c2ccc(N3C(=O)C4CC=C(C)CC4C3=O)cc2)c1 (stereo not drawn)	-10.4%	-2.9%	0.1%	-10.5%	18.1%	1.47µM*
C/C(=N\NS(=O)(=O)c1ccc(C)c([N+](=O)[O-])c1)c1ccc2c(c1)OCO2	-32.7%	3.2%	-3.0%	-21.2%	6.1%	23.5%
CCCN1CCN(C(=O)c2ccc3nc(CC)c(CC)nc3c2)CC1	28.8%	-0.1%	-0.8%	-22.9%	35.5%	444.0%
CCc1cc2cc(C)cc(C)c2nc1SCC(=O)N1CCN(C(=O)c2ccco2)CC1	0.8%	-14.3%	?	-18.8%	-24.4%	8.28µM*
COCCn1c(SCC(=O)Nc2cccc(C)c2)nnc1C(C)C	-15.7%	-19.1%	1.6%	-26.7%	14.9%	0.165µM*
O=C(COc1ccc(Br)cc1CNCCCN1CCOCC1)Nc1ccccc1	-0.3%	-12.0%	-2.3%	-14.5%	3.7µM*	2.94µM*
Cc1cc(N=Nc2c(O)c3ccccc3[nH]c2=O)ccc1N=Nc1ccc(C(=O)N(C)C)cc1	-10.2%	-0.9%	-0.6%	8.4%	1.85µM*	2.08µM*
CCCCCn1c(=O)[nH]c2cc(C(=O)NCc3ccc(F)cc3)ccc2c1=O	/	5.8%	/	-2.1%	/	/
O=[N+]([O-])c1c(NCCCO)cc(N2CCCCCC2)c2nonc12	123.1%	5.0%	-1.4%	11.2µM*	-34.8%[0.00184 µM]	3.9%
Cc1ccc(C)c(Cn2c(=O)n(CCCCCC(=O)NCc3ccc4c(c3)OCO4)c(=O)c3sccc32)c1	/	23.3%	/	-2.0%	/	/
Cc1ccc(C(=O)C[n+]2ccccc2C)cc1[N+](=O)[O-]	-14.6%	6.1%	2.5%	2.1%	22.3%	?
CCn1c(NC(=O)C2CCCCC2)nc2ccccc21	-24.5%	-3.8%	18.4%	-9.1%	10.4µM*	350.6%
O=C(NCc1ccccc1Cl)c1ccc(CSCc2ccccc2Cl)o1	/	-0.7%	/	-22.9%	/	/
